# Laboratory results from PubChem BioAssay (NCI).
# Compounds without any hit were thinned out: in the full panel of roughly 83,000, 20% have a hit.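 Assay: single dose, 48 h. Readout: percent growth (0 = no net growth; negative = cell death). Active: <10.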 Unmarked numbers belong to inactive results. Active and inactive are the calls of the source.
# Tested on: M14 melanoma
# Assay: NCI-60 one-dose screen, 48 h (100 = growth as untreated, 0 = no growth, -100 = all killed)
# Conditions: 10 µM unless noted
# Experimental: Growth inhibition of the M14 human tumor cell line is measured as a screen for anti-cancer activity. Cells are grown in 96 well plates and exposed to the test compound for 48 hours. Compounds are tested at a single concentration, which is 10^-5 M for most compounds. The reported endpoint is percent growth (GI% or GIPRCNT), where numbers from 0 - 100% represent growth inhibition, and numbers from -100% - 0 represent cell death. For example, a value of 40 represents 60% growth inhibition. A value of 0 means no net growth occurred over the course of the experiment. A value of -40 indicates 40% of cells at the beginning of the experiment died by the end of the experiment. A value of -100 means all cells are dead at the end of the experiment.
# NCI-60 Human Tumor Cell Lines Screen was performed using the standard one-dose NCI protocol, which is described in more detail at https://dtp.cancer.gov/discovery_development/nci-60/default.htm.
# Compounds with GIPRCNT values below 10 were considered active. Activity score was based on GIPRCNT using the following formula: […]
# Score is 0 for GIPRCNT values of 100 or above, 50 for GIPRCNT values of 0, and 100 for GIPRCNT values of -100.
row,Compound,growth
1,COc1ccc2c(c1)C(=O)c1c-2c(OCCCN(C)C)nc2cc(Br)ccc12,91.8%
2,COc1ccc(-n2nnc(C(=O)O)c2-c2cc(OC)c(OC)c(OC)c2)cc1,104%
3,O=c1[nH]c(Cl)nc2c1cnn2-c1ccccc1,84.9%
4,O=C(Nc1ncc([N+](=O)[O-])s1)c1cccc([N+](=O)[O-])c1,44%
5,Cc1cc(NCCCNc2ccnc3cc(Cl)ccc23)nc(N2CCN(C)CC2)n1,25.7%
6,O=C(c1ccccc1)c1ccccc1Cl,101%
7,O=[N+]([O-])c1cnc(Sc2ccncn2)c([N+](=O)[O-])c1,97.2%
8,Cc1nn(-c2ccccc2)c2c1oc(=O)c1cc(Cl)ccc12,92.6%
9,CCN(CC)CCCNCCCNc1cc(OC)cc2cccnc12,102%
10,CC1(C)OC(=O)C(=Cc2ccccc2Br)C(=O)O1,88%
11,CCn1c2c(c3ccccc31)SC1c3cccn3CCN1C2=S (stereo not given),94.4%
12,CCC(c1ccccc1)c1noc(CCN(CC)CC)n1 (stereo not given),96.7%
13,CC12CCCCC1C(C(N)=O)C(=O)O2 (stereo not given),104%
14,Cc1cc(C)c2c(c1)N1OC(C2)C[C@H]1/C=C/c1ccccc1 (stereo not given in full),104%
15,COc1ccc(C(=O)C(C)Br)cc1OC (stereo not given),97.5%
16,Cc1ccc(NC(=O)CSc2nnc3n(Cc4ccccc4)c(=O)c4c(C)c(C(N)=O)sc4n23)cc1,60.5%
17,Cc1nn(-c2ccc(Cl)cc2)c2nc3c(nc12)c(=O)oc1ccccc13,107%
18,CCOC(=O)C1=C(COCCN)NC(C)=C(C(=O)OC)C1c1ccccc1Cl (stereo not given),48.6%
19,COc1c(O)cc2oc3cc(O)c(CC=C(C)C)c(O)c3c(=O)c2c1C/C=C(\C)CCC=C(C)C,52%
20,COc1ccc(C2=NNC(c3cc(Cc4ccc(O)c(C5CC(c6ccc(OC)cc6)=NN5)c4)ccc3O)C2)cc1 (stereo not given),59.3%

row,Compound,growth
1,O=C(Nc1ccc(Cl)cc1Cl)Nc1ccc(-c2cccnc2)cc1N1CCC(CO)CC1,36%
2,COc1ccc(-c2nn(-c3cccc(Cl)c3)cc2C2CC(c3ccccc3)=NN2C(C)=O)cc1 (stereo not given),89.2%
3,CC(C)COCC(CN(Cc1ccccc1)c1ccccc1)N1CCCC1 (stereo not given),51.9%
4,CC(=O)O[C@H]1C(=O)[C@@]2(C)C([C@H](OC(=O)c3ccccc3)[C@]3(O)C[C@H](OC(=O)[C@H](O)[C@@H](NC(=O)c4ccccc4)c4ccccc4)C(C)=C1C3(C)C)[C@]1(OC(C)=O)CO[C@@H]1C[C@@H]2O (stereo not given in full),20%
5,O=C(/C=C/c1cccnc1)/C=C/c1cccnc1,-47.3% (active)
6,CC(=O)c1nc2ccccc2n1CCn1cc(CC(N)C(=O)O)c2ccccc21 (stereo not given),103%
7,O=C1Cc2cc(CCn3cncn3)c(Cl)cc2N1,24%
8,O=C(Nc1ccncc1)C(=O)c1cn(S(=O)(=O)c2cccc(F)c2)c2ccccc12,26.8%
9,O=C(c1nn(-c2ccc(Cl)cc2)cc1O)n1nc(C(F)(F)F)cc1-c1ccccc1,43.4%
10,Cc1nn(-c2ccc(Cl)cc2)c2nc3c(nc12)C(=O)c1ccccc1-3,70.5%
11,CN1CCN(CC(=O)Nc2nc3c(s2)Nc2cc(Cl)c(Cl)cc2NC3=O)CC1,105%
12,CO[C@H]1CC(O[C@@H]2/C(C)=C/C[C@@H]3C[C@@H](C[C@]4(CC[C@H](C)[C@@H](C5CCCCC5)O4)O3)OC(=O)[C@@H]3C=C(C)/C(=N/O)[C@H]4OC/C(=C\C=C\[C@@H]2C)[C@]43O)O[C@@H](C)C1O (stereo not given in full),-81.4% (active)
13,O=C(Nc1ccc(Oc2ccc(NC(=O)Nc3ccc([N+](=O)[O-])cc3)cc2)cc1)Nc1ccc([N+](=O)[O-])cc1,5.41% (active)
14,O=C1OC(c2ccc(-c3ccccc3)cc2)=C/C1=C/c1cccs1,90.3%
15,CCOC(=O)c1c2c(c(C)n1Cc1ccc(OC)cc1)-c1nc(N)ncc1CC2,106%
16,Cc1cc([N+](=O)[O-])c(C)cc1C(=O)O,100%
17,O=C(O)C(=O)O,109%
18,CCCCCCCCCCCCNc1ncnc2[nH]ncc12,74.2%
19,CSc1ccc2c(c1)N(CCC1CCCCN1C)c1ccccc1S2 (stereo not given),-57.9% (active)
20,Cn1[nH]cc(/C=N/C(N)=O)c1=O,107%
